Measured values reported in PubChem BioAssay (EPA / NIEHS).
Records with an inconclusive call do not appear. Calls of active or inactive are those of the source. Rule for the calls, unless noted: active = hit-call score of the fitted dose curve at least 0.9, where 1 is the maximum; inconclusive = response in the unintended direction; inactive = score below 0.9. Peptide text beside a SMILES is read from it.

Experiments:
[1] = target: Estrogen receptor beta (Homo sapiens) (UniProt Q92731); experiment: OT_ER_ERbERb_1440: Odyssey Thera (OT) 24-hour HEK293T Protein-Complementation Assay for Estrogen Receptor-beta/-beta Homodimer (AID 2283380);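 note: scored as signal increase over DMSO baseline for both agonists and antagonists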
How it was run: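 HEK293T cells stably expressing ER beta LBD (aa 310-547) homodimer fragment-complementation reporter, dosed 24 h. Cells formaldehyde-fixed, Draq5-stained; gain in nuclear (agonist) or nuclear plus cytoplasmic (antagonist) fluorescence versus DMSO read by laser scanning cytometry.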

[2] = target: Estrogen receptor (Homo sapiens) (UniProt P03372); experiment: OT_ERa_GFPERaERE_0480: Odyssey Thera (OT) 8-hour HeLa Transcription Induction Assay for Estrogen Receptor (AID 2283381; active = hit-call score of the fitted dose curve at least 0.9, where 1 is the maximum; inactive = score below 0.9)
How it was run: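 Cells (HeLa) receive compound; after 8 h, reporter fluorescence is imaged and quantified by high-content analysis. Gain-of-signal relative to DMSO gives the endpoint.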

[3] = target: Estrogen receptor (Homo sapiens) (UniProt P03372); experiment: OT_ERa_GFPERaERE_0120: Odyssey Thera (OT) 2-hour HeLa Transcription Induction Assay for Estrogen Receptor (AID 2283382)
How it was run: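 Measures ESR1 pathway reporter gain-of-signal in HeLa cells after a 2-hour treatment, detected as fluorescent protein induction by microscopy, DMSO as baseline.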

[4] = target: Peroxisome proliferator-activated receptor gamma (Homo sapiens) (UniProt P37231); experiment: OT_PPARg_PPARgSRC1_0480: Odyssey Thera (OT) 8-hour Protein-Complementation Assay for Peroxisome Proliferator-activated Receptor Gamma / SRC-1 Co-activator (AID 2283387);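 note: nuclear to cytoplasmic split Venus YFP fluorescence ratio reporting PPARg SRC-1 interaction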
How it was run: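 Read-out: 488 nm N/C fluorescence ratio from complemented Venus YFP fragments, ≥350 cells per image, gain-of-signal fitted against DMSO baseline. Fusions of PPARg/SRC-1 with IFP1/IFP2 expressed transiently in HEK293T; compounds applied 8 h.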

[5] = target: Peroxisome proliferator-activated receptor gamma (Homo sapiens) (UniProt P37231); experiment: OT_PPARg_PPARgSRC1_1440: Odyssey Thera (OT) 24-hour Protein-Complementation Assay for Peroxisome Proliferator-activated Receptor Gamma/ SRC-1 Co-activator (AID 2283388);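 note: nuclear to cytoplasmic ratio of reconstituted Venus YFP fluorescence in fixed imaged cells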
How it was run: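 Transient HEK293T, YFP fragments 1-158/159-239 (mutant IFP1/IFP2) fused to PPARg/SRC-1; 24 h dosing; fix 4% formaldehyde, Draq5; Opera imaging 488/635 nm; N/C ratio, gain vs DMSO.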

[6] = target: Retinoic acid receptor RXR-alpha (Homo sapiens) (UniProt P19793); experiment: OT_NURR1_NURR1RXRa_1440: Odyssey Thera (OT) 24-hour HEK293T Protein Complementation Assay for Nurr1/retinoid X receptor (RXR) (AID 2283386)
How it was run: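 Measured as fluorescence from a reconstituted split reporter, this 24 h HEK293T complementation assay scores compound-induced gain of Nurr1/RXRα association relative to DMSO.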

[7] = target: Retinoic acid receptor RXR-alpha (Homo sapiens) (UniProt P19793); experiment: OT_NURR1_NURR1RXRa_0480: Odyssey Thera (OT) 8-hour HEK293T Protein Complementation Assay for Nurr1/retinoid X receptor (RXR) (AID 2283385)
How it was run: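 Compounds are applied to HEK293T cells carrying Nurr1 and RXRα linked to reporter fragments. After 8 h, fluorescence intensity reports heterodimer formation, with DMSO as baseline.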

[8] = CEETOX_H295R_11DCORT: CeeTox H295R High-throughput Steroidogenesis Assay for 11-Deoxycortisol (11DCORT) (AID 2283432; active = hit-call score of the fitted dose curve at least 0.9, where 1 is the maximum; inactive = score below 0.9); conditions: actives raise or lower the signal
How it was run: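 H295R cells; 10 uM forskolin prestim 48 h; compound in 0.1% DMSO 48 h; media extracted with MTBE; 11-deoxycortisol by LC-MS/MS, 7-point standard curve; gain/loss vs DMSO baseline; viability by MTT in same wells.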

[9] = CEETOX_H295R_OHPREG: CeeTox H295R High-throughput Steroidogenesis Assay for OH-Pregnenolone (OHPREG) (AID 2283434; active = hit-call score of the fitted dose curve at least 0.9, where 1 is the maximum; inactive = score below 0.9); conditions: actives raise or lower the signal
How it was run: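 H295R cells pre-stimulated 48 h with 10 uM forskolin, then exposed 48 h to chemical in 0.1% DMSO. 17alpha-hydroxypregnenolone in medium quantified by MTBE extraction and HPLC-MS/MS; bidirectional fit versus DMSO, viability checked by MTT.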

[10] = CEETOX_H295R_OHPROG: CeeTox H295R High-throughput Steroidogenesis Assay for OH-Progesterone (OHPROG) (AID 2283435; active = hit-call score of the fitted dose curve at least 0.9, where 1 is the maximum; inactive = score below 0.9); conditions: actives raise or lower the signal
How it was run: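 Secreted 17alpha-hydroxyprogesterone is read by tandem MS from media of forskolin-primed H295R cells dosed with chemical for 48 h. Activity is fitted in both directions against DMSO baseline; cytotoxic concentrations are re-tested diluted.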

[11] = CEETOX_H295R_ANDR: CeeTox H295R High-throughput Steroidogenesis Assay for Androstenedione (ANDR) (AID 2283436; active = hit-call score of the fitted dose curve at least 0.9, where 1 is the maximum; inactive = score below 0.9); conditions: actives raise or lower the signal
How it was run: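 H295R cells, following OECD 456 with minor changes, exposed to chemicals for 48 h. Androstenedione in the medium was quantified by HPLC-MS/MS after MTBE extraction. Fitting was bidirectional versus DMSO; chemicals were diluted until MTT viability was ≥70%.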

[12] = CEETOX_H295R_CORTIC: CeeTox H295R High-throughput Steroidogenesis Assay for Corticosterone (CORTIC) (AID 2283437; active = hit-call score of the fitted dose curve at least 0.9, where 1 is the maximum; inactive = score below 0.9;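 note: corticosterone secreted into medium quantified by mass spectrometry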); conditions: actives raise or lower the signal
How it was run: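 H295R adrenal cells prestimulated 48 hours with 10 uM forskolin, then exposed 48 hours to chemical in 0.1% DMSO. Corticosterone in medium measured by HPLC-MS/MS after MTBE extraction; MTT viability in the same wells; bidirectional fit versus DMSO.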

[13] = CEETOX_H295R_CORTISOL: CeeTox H295R High-throughput Steroidogenesis Assay for Cortisol (AID 2283438; active = hit-call score of the fitted dose curve at least 0.9, where 1 is the maximum; inactive = score below 0.9;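 note: cortisol secreted into medium quantified by LC-MS/MS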); conditions: actives raise or lower the signal
How it was run: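 Human adrenocortical H295R cells (passage ≤10) received test chemicals for 48 h after forskolin priming. Secreted cortisol was measured by LC-MS/MS.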

[14] = CEETOX_H295R_DOC: CeeTox H295R High-throughput Steroidogenesis Assay for DOC (AID 2283439; active = hit-call score of the fitted dose curve at least 0.9, where 1 is the maximum; inactive = score below 0.9); conditions: actives raise or lower the signal
How it was run: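 Secreted DOC was quantified from H295R media by HPLC-MS/MS after 48 h chemical exposure following 48 h forskolin (10 uM) prestimulation. Values were fitted in both directions relative to DMSO, the negative control and baseline.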

[15] = target: Bile acid receptor (Homo sapiens) (UniProt Q96RI1); experiment: OT_FXR_FXRSRC1_0480: Odyssey Thera (OT) 8-hour HEK293T Protein-Complementation Assay for Farnesoid X receptor/SRC-1 Co-activator (AID 2283383)
How it was run: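 Co-activator recruitment to FXR was measured in living HEK293T cells, where interaction of the two fused partners restored an active fluorescent reporter. Signal gain after 8 h treatment was referenced to DMSO.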

[16] = target: Bile acid receptor (Homo sapiens) (UniProt Q96RI1); experiment: OT_FXR_FXRSRC1_1440: Odyssey Thera (OT) 24-hour HEK293T Protein-Complementation Assay for Farnesoid X receptor/SRC-1 Co-activator (AID 2283384)
How it was run: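 Cell-based binding reporter: interaction of FXR with SRC-1 brings reporter fragments together, giving a fluorescence signal read 24 h after dosing of HEK293T cells.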

Sequence of Retinoic acid receptor RXR-alpha (Homo sapiens) (P19793 whole entry, looked up, the tested form may be a part): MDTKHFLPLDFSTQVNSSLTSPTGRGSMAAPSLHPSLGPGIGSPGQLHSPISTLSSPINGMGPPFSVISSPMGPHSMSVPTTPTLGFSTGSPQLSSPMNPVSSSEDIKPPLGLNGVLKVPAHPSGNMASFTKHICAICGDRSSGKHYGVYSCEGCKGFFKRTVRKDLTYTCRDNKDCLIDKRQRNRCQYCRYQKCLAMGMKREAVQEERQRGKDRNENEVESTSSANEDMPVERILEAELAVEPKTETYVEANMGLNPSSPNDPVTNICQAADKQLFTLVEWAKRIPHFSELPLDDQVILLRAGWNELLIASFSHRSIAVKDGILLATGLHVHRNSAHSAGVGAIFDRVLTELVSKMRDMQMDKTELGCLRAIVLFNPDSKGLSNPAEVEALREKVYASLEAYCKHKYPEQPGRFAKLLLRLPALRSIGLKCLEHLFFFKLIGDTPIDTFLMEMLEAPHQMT
Sequence of Peroxisome proliferator-activated receptor gamma (Homo sapiens) (P37231 whole entry, looked up, the tested form may be a part): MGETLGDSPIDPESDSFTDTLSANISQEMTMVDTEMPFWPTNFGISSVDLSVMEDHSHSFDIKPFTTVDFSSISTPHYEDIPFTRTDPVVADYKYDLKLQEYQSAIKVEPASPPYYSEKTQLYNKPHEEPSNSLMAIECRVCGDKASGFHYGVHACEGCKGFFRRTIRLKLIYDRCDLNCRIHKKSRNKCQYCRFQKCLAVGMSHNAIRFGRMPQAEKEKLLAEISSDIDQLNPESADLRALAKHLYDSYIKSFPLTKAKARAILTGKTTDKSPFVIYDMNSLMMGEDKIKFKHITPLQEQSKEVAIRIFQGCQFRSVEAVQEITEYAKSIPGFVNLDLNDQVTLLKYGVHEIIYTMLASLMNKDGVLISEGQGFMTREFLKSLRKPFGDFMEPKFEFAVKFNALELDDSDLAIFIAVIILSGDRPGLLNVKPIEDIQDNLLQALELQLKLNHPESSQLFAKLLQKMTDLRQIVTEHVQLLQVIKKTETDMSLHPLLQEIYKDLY
Sequence of Estrogen receptor beta (Homo sapiens) (Q92731 whole entry, looked up, the tested form may be a part): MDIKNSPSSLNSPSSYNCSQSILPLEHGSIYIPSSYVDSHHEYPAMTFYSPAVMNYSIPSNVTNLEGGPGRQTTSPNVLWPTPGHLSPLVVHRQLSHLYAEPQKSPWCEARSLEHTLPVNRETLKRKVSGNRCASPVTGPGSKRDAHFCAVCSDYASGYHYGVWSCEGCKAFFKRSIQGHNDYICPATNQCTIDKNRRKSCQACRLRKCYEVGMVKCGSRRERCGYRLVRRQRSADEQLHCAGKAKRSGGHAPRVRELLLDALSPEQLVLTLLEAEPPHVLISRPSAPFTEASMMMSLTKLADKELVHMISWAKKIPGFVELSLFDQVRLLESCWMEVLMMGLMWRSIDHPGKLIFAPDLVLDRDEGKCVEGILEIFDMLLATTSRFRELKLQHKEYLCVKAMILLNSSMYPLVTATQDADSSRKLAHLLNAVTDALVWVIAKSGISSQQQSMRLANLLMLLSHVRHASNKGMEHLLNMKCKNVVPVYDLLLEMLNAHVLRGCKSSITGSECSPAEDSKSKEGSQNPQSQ
Sequence of Estrogen receptor (Homo sapiens) (P03372 whole entry, looked up): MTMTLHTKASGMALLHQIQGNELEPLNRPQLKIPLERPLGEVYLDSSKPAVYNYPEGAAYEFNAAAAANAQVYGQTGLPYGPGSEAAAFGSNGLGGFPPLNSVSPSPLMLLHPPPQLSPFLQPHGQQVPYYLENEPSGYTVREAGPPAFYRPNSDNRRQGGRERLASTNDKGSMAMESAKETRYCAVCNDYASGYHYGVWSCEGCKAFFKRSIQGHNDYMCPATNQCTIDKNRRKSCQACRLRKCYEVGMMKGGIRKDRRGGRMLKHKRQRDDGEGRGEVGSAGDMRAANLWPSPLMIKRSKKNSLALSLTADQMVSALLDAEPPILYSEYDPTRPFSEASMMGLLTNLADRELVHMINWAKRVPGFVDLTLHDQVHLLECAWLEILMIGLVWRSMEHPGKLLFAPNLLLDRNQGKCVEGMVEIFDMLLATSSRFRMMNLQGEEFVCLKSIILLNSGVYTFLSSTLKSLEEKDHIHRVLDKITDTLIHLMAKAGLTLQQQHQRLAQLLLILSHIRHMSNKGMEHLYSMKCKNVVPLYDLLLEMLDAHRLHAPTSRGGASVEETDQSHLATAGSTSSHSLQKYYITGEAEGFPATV
Sequence of Bile acid receptor (Homo sapiens) (Q96RI1 whole entry, looked up, the tested form may be a part): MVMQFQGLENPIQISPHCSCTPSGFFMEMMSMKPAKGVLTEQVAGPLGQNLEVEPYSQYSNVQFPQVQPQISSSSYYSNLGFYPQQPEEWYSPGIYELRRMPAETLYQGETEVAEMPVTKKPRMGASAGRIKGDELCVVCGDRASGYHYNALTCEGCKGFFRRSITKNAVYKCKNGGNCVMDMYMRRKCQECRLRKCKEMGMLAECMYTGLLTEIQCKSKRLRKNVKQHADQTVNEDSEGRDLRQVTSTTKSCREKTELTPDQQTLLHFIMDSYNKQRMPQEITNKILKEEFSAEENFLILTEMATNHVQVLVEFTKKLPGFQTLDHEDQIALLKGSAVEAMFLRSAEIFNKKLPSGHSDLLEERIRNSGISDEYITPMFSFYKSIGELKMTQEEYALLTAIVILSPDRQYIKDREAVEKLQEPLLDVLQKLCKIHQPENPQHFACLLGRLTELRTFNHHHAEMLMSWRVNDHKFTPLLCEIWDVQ

Structure (SMILES): CC(C)c1cc(C(C)C)cc(C(C)C)c1
- outcome [1]: inactive
- outcome [2]: inactive
- outcome [3]: inactive
- outcome [4]: inactive
- outcome [5]: inactive

Structure (SMILES): CCCC=C(C=O)CC
- outcome [1]: inactive
- outcome [2]: inactive
- outcome [3]: inactive
- outcome [6]: inactive

Structure (SMILES): CC1=CC=C(C(C)C)CC1
- AC50 [2]: 23.6 µM (active)
- AC50 [3]: 23.8 µM (active)
- outcome [7]: inactive
- outcome [6]: inactive

Structure (SMILES): C=C(C)C1CC=C(C)CC1 (centres undefined)
- outcome [2]: inactive
- outcome [3]: inactive
- outcome [7]: inactive
- outcome [6]: inactive

Structure (SMILES): CCCCCCC=O
- outcome [2]: inactive
- outcome [3]: inactive
- outcome [6]: inactive
- outcome [4]: inactive
- outcome [5]: inactive

Structure (SMILES): CCCCNS(=O)(=O)c1ccc(C)cc1
- outcome [2]: inactive
- outcome [3]: inactive
- outcome [6]: inactive
- outcome [4]: inactive
- outcome [5]: inactive

Structure (SMILES): CC(C)(C)N
- outcome [2]: inactive
- outcome [3]: inactive
- outcome [6]: inactive
- outcome [4]: inactive
- outcome [5]: inactive

Structure (SMILES): O=C(Oc1ccccc1)c1ccccc1O
- outcome [2]: inactive
- outcome [3]: inactive
- outcome [7]: inactive
- outcome [4]: inactive
- outcome [5]: inactive

Structure (SMILES): CC(C)c1ccc(O)c(C(C)C)c1
- outcome [1]: inactive
- outcome [2]: inactive
- outcome [3]: inactive
- outcome [7]: inactive
- outcome [4]: inactive
- outcome [5]: inactive

Structure (SMILES): O=C(O)CCC(=O)O
- outcome [2]: inactive
- outcome [3]: inactive
- outcome [6]: inactive
- outcome [4]: inactive
- outcome [5]: inactive

Structure (SMILES): CC1=CCC2CC1C2(C)C (centres undefined)
- outcome [1]: inactive
- outcome [2]: inactive
- outcome [3]: inactive
- outcome [4]: inactive
- outcome [5]: inactive

Structure (SMILES): CCOC(=O)C1=NN(c2ccc(Cl)cc2Cl)C(C)(C(=O)OCC)C1 (centres undefined)
- outcome [8]: inactive
- outcome [9]: inactive
- outcome [10]: inactive
- outcome [11]: inactive
- outcome [12]: inactive
- outcome [13]: inactive
- outcome [14]: inactive

Structure (SMILES): CC(=O)/C=C/C1C(C)=CCCC1(C)C (centres undefined)
- outcome [2]: inactive
- outcome [3]: inactive
- outcome [15]: inactive
- outcome [7]: inactive
- outcome [6]: inactive
- outcome [4]: inactive
- outcome [5]: inactive

Structure (SMILES): CCCCOCCOC(=O)COc1ccc(Cl)cc1Cl
- outcome [1]: inactive
- outcome [2]: inactive
- outcome [3]: inactive
- outcome [7]: inactive
- outcome [4]: inactive
- outcome [5]: inactive

Structure (SMILES): CC(C)COC(=O)CC(C(=O)OCC(C)C)S(=O)(=O)O (centres undefined)
- outcome [1]: inactive
- outcome [2]: inactive
- outcome [3]: inactive
- outcome [6]: inactive
- outcome [4]: inactive
- outcome [5]: inactive

Structure (SMILES): CCC1COC(=O)O1 (centres undefined)
- outcome [2]: inactive
- outcome [3]: inactive
- outcome [15]: inactive
- outcome [16]: inactive
- outcome [7]: inactive
- outcome [6]: inactive
- outcome [4]: inactive
- outcome [5]: inactive

Structure (SMILES): C=CC(=O)OCCCCCCOC(=O)C=C
- outcome [8]: inactive
- outcome [9]: inactive
- outcome [10]: inactive
- outcome [11]: inactive
- outcome [12]: inactive
- outcome [13]: inactive
- outcome [14]: inactive

Structure (SMILES): C[Si]1(C)O[Si](C)(C)O[Si](C)(C)O[Si](C)(C)O[Si](C)(C)O1
- outcome [2]: inactive
- outcome [3]: inactive
- outcome [6]: inactive
- outcome [4]: inactive
- outcome [5]: inactive

Structure (SMILES): C1CNCCN1
- outcome [1]: inactive
- outcome [2]: inactive
- outcome [3]: inactive
- outcome [6]: inactive
- outcome [4]: inactive
- outcome [5]: inactive

Structure (SMILES): O=C(OCCc1ccccc1)c1ccccc1
- outcome [2]: inactive
- outcome [3]: inactive
- outcome [6]: inactive
- outcome [4]: inactive
- outcome [5]: inactive

Structure (SMILES): CCC(C)(O)CCCC(C)C (centres undefined)
- outcome [2]: inactive
- outcome [3]: inactive
- outcome [15]: inactive
- outcome [16]: inactive
- outcome [6]: inactive
- outcome [5]: inactive

Structure (SMILES): CCc1occc(=O)c1O
- outcome [2]: inactive
- outcome [3]: inactive
- outcome [15]: inactive
- outcome [16]: inactive
- outcome [7]: inactive
- outcome [6]: inactive
- outcome [4]: inactive
- outcome [5]: inactive

Structure (SMILES): Fc1ccc(Br)cc1
- outcome [2]: inactive
- outcome [3]: inactive
- outcome [7]: inactive
- outcome [6]: inactive
- outcome [4]: inactive
- outcome [5]: inactive

Structure (SMILES): CC12CCC(CC1)C(C)(C)O2
- outcome [2]: inactive
- outcome [3]: inactive
- outcome [15]: inactive
- outcome [16]: inactive
- outcome [4]: inactive
- outcome [5]: inactive

Structure (SMILES): CC(=O)OC(C)c1ccccc1 (centres undefined)
- outcome [1]: inactive
- outcome [2]: inactive
- outcome [3]: inactive
- outcome [6]: inactive
- outcome [4]: inactive
- outcome [5]: inactive

Structure (SMILES): CCCCCCO
- outcome [2]: inactive
- outcome [3]: inactive
- outcome [7]: inactive
- outcome [6]: inactive
- outcome [4]: inactive
- outcome [5]: inactive

Structure (SMILES): COC(=O)[C@H](Cc1ccccc1)NC(=O)[C@@H](N)CC(=O)O (H-Asp-Phe-OMe)
- outcome [2]: inactive
- outcome [3]: inactive
- outcome [15]: inactive
- outcome [7]: inactive
- outcome [4]: inactive
- outcome [5]: inactive

Structure (SMILES): CCCCCC[C@@H](O)C/C=C\CCCCCCCC(=O)OCC(O)CO (some centres undefined)
- outcome [2]: inactive
- outcome [3]: inactive
- outcome [7]: inactive
- outcome [6]: inactive
- outcome [4]: inactive
- outcome [5]: inactive

Structure (SMILES): CC1=NN(c2ccc(S(=O)(=O)O)cc2)C(=O)C1N=Nc1ccccc1 (centres undefined)
- outcome [2]: inactive
- outcome [3]: inactive
- outcome [6]: inactive
- outcome [4]: inactive
- outcome [5]: inactive

Structure (SMILES): CC(=O)c1ccccc1O
- outcome [2]: inactive
- outcome [3]: inactive
- outcome [6]: inactive
- outcome [5]: inactive

Structure (SMILES): Oc1ccccc1Cc1ccccc1O
- AC50 [1]: 11.8 µM (active)
- outcome [2]: inactive
- outcome [3]: inactive
- outcome [4]: inactive
- outcome [5]: inactive
